ABCB6 inh 2: ABCB6 transporter inhibitors, primary screen, K562-ABCB6 cells, flow cytometry, MLPCN library; ATP-binding cassette sub-family B member 6 (Homo sapiens), Q9NP58; K562-ABCB6 porphyrin accumulation, 1 h; stronger effect = lower value; fluorescence ratio to DMSO, % at 10 µM; 360,000 compounds, 0.19% hits; AID 602162, 2011;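 active = fluorescence ratio to DMSO below 75%, the collection mean minus 3 SD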;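 note: signal is porphyrin accumulated inside mitochondria; 100% equals median channel fluorescence of DMSO control wells; lower ratio means ABCB6 inhibition with less porphyrin fluorescence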
Target sequence (Q9NP58 whole entry, looked up): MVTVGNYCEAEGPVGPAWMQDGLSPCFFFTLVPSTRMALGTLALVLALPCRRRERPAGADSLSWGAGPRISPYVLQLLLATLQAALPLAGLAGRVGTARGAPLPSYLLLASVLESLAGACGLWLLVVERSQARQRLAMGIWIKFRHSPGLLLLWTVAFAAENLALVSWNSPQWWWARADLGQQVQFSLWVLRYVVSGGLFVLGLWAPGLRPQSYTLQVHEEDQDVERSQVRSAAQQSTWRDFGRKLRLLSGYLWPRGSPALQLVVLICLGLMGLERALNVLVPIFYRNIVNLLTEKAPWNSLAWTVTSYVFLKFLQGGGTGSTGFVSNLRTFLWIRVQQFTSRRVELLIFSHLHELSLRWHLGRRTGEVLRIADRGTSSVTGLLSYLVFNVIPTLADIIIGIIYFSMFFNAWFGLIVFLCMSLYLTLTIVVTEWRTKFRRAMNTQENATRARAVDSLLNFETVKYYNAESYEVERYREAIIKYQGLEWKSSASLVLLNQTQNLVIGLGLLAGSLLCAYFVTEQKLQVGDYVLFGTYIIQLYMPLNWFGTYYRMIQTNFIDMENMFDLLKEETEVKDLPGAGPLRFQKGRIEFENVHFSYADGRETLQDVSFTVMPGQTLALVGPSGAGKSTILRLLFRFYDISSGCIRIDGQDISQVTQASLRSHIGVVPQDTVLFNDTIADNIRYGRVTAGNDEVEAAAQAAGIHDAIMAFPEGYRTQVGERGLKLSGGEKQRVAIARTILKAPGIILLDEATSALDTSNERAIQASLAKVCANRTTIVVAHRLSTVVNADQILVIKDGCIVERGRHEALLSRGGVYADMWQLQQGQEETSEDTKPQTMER
PG9 Ab binder: binders of HIV-1 gp120 antibody PG9, primary screen, biochemical, TR-FRET | inhibition, % at 6.7 µM | AID 624416, 2012 | TR-FRET gp120-PG9 antibody binding | 360,000 compounds, 0.43% hits | HIV-1 gp120 / PG9 antibody interaction; in the data active = inhibition above about 8.5%
Exocytosis inh: LAMP-1 surface exposure blockers, TALL-104 cells – cell-based, flow cytometry, MLPCN library, primary screen. TALL-104 LAMP-1 surface exposure; cells stimulated with thapsigargin and PMA. inhibition, % at 10 µM. 360,000 compounds, 0.66% hits;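 active = inhibition above about 55%, limit read from the data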
rCAG RNA binder: binders of r(CAG) RNA repeats, primary screen, biochemical, fluorescence. r(CAG) RNA repeat, TO-PRO-1 dye displacement fluorescence. inhibition, % at 3 µM. 370,000 compounds, 1.3% hits;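 active = inhibition above the plate cutoff, the mean of all test compounds on that plate plus 3 SD, cut at about 35% in these data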;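 note: 0% = DMSO alone and 100% = 100 µM mitoxantrone as full dye displacement; higher means more dye released from RNA so lower well fluorescence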
rCAG bind conf: small molecules binding CAG repeat RNA – biochemical, fluorescence, confirmation; shares compounds with rCAG RNA binder; 4,300 compounds, 70% hits; r(CAG) RNA repeat, TO-PRO-1 dye displacement fluorescence; inhibition, % at 3 µM; AID 652065, 2013;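 active = inhibition above a per-plate cutoff, the mean inhibition of sample wells plus 3 SD, cut at about 35% in these data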;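 note: loss of TO-PRO-1 fluorescence as compound displaces dye from 1x1 AA loop RNA; 0% = DMSO only wells and 100% = 100 µM mitoxantrone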
dCAG dye counter: displacement of TO-PRO-1 from CAG DNA duplex, counter-screen for rCAG RNA repeat binder project, biochemical, fluorescence, TO-PRO-1 dye, d(CAG) DNA oligo; shares compounds with rCAG RNA binder; d(CAG) DNA oligo TO-PRO-1 dye displacement; inhibition, % at 3 µM; 4,300 compounds, 94% hits; AID 652068, 2013;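 active = inhibition above its plate's cutoff, the mean test-well inhibition plus 3 SD, cut at about 4.8% in these data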;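 note: 0% = DNA dye mix with DMSO and 100% = 100 µM mitoxantrone; hits displace the dye from DNA and so lower well fluorescence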
DNA CAG DR: inhibitors of DNA CAG/GTC TO-PRO-1 complex, dose response, counter-screen for rCAG RNA repeat binder project, biochemical, fluorescence, TO-PRO-1 dye. shares compounds with rCAG RNA binder. DNA CAG/GTC duplex TO-PRO-1 dye displacement fluorescence. IC50, µM. 250 compounds, 20% hits; in the data active = IC50 below about 10 µM
Numbers without * were called inactive; i = inactive; / = no result given. Most compounds without a hit are left out; they make up all but 2.5% or so of the library.

SMILES	ABCB6 inh 2	PG9 Ab binder	Exocytosis inh	rCAG RNA binder	rCAG bind conf	dCAG dye counter	others
COc1ccc(-c2cc(C(=O)Nc3ccc(Br)cc3)no2)cc1	98	-1	3	-2	/	/
CC(C)C(=O)Nc1nnc(CSCc2ccccc2F)s1	94	0	-2	-9	/	/
CSc1nnc(CNS(=O)(=O)c2ccc(Br)cc2)n1C	102	1	-16	-3	/	/
O=C(O)c1cc([N+](=O)[O-])ccc1NCCCc1ccccc1	100	0	8	37*	31	6.5*
COc1ccc(Nc2nc3ccccc3nc2NS(=O)(=O)c2ccc(NC(C)=O)cc2)cc1	100	-3	-1	80*	60*	21*
COc1ccccc1-c1cc(-c2ccccc2)nc(SCC(=O)O)c1C#N	101	-1	-7	47*	37*	9.6*
COc1cc(/C=C2/C(=N)N3N=C(CC(=O)N4CCOCC4)SC3=NC2=O)ccc1OCc1ccc(F)cc1	96	-2	-8	36*	77*	35*
O=C(O)COc1ccccc1/C=N/NC(=O)CSc1nc2ccccc2n1Cc1ccc(Cl)cc1	99	-2	-2	60*	76*	35*
CC(=O)C1=C(C)N(Cc2ccc(Br)cc2)C(=S)NC1c1ccc(F)cc1 (stereo unspecified)	/	1	/	3	/	/
C=CC[C@H]1c2ccccc2[C@H]2N3N=Cc4ccccc4[C@H]3[C@H](CCCC)C(=O)N2N1C(=O)NCc1ccccc1	/	/	/	4	/	/
O=C(O)c1cccc(N/N=C/c2cn(-c3ccccc3)nc2-c2cccs2)c1	98	-2	-1	48*	76*	37*
CCN(c1ccc(OC)cc1)S(=O)(=O)c1ccc2c(c1)CC(C)N2C(=O)C1CC1 (stereo unspecified)	100	-2	0	-3	/	/
O=C(O)c1cccc(NC(=O)c2cccc(S(=O)(=O)N3CCc4ccccc4C3)c2)c1	95	3	6	37*	23	4.5*
Cc1cc(C)cc(C(=O)N(CCc2ccccc2)C2CC3CCC(C2)N3C)c1 (stereo unspecified)	95	-1	32	-5	/	/
Cc1ccc(S(=O)(=O)N(C)CC(=O)O/N=C(\N)c2cccc(Br)c2)cc1	95	1	14	-4	/	/
CC(C)C(Nc1ncnc2c1oc1ccccc12)C(=O)O (stereo unspecified)	100	1	-5	2	/	/
O=C(N/N=C/c1cc([N+](=O)[O-])ccc1O)NC12CC3CC(CC(C3)C1)C2	95	-1	3	63*	36*	9.5*
Cc1cccc(NC(=S)NNC(=O)COc2ccc(Cl)cc2Cl)c1	126	0	-4	45*	33	10*
CCCS(=O)(=O)NC(=O)C1(C)CCN(C(=O)c2ccc(C(F)(F)F)nc2C)C1 (stereo unspecified)	103	/	3	/	/	/
O=C(/C=C/c1cccs1)Nc1sc2c(c1C(=O)O)CCCC2	98	-3	8	53*	28	6.7*
O=S(=O)(O)c1ccc(N2N=C(c3ccccc3)CC2c2ccccc2)cc1 (stereo unspecified)	101	-1	3	79*	56*	19*
CCN(CC)c1c([N+](=O)[O-])c(=O)n(C)c2ccccc12	100	-1	10	3	/	/
C[C@H](CO)N1C[C@H](C)[C@@H](CN(C)C(=O)NC2CCCCC2)Oc2ccc(NC(=O)C3CCCCC3)cc2C1=O	94	2	-4	-9	/	/
CCc1cc2ccc(C)cc2nc1SCC(=O)Nc1cc(OC)c(OC)cc1C(=O)O	102	2	3	45*	76*	28*	DNA CAG DR=i
O=S(=O)(Nc1ncnc2sc3c(c12)CCC3)c1ccc2ccccc2c1	94	2	0	69*	56*	21*
SMILES	ABCB6 inh 2	PG9 Ab binder	Exocytosis inh	rCAG RNA binder	rCAG bind conf	dCAG dye counter	others
Cc1ccc(S(=O)(=O)Nc2csc(C)c2C(=O)O)cc1	/	2	/	17	/	/
O=C(Cc1nnc(NC(=O)Nc2ccc(F)cc2)s1)Nc1ccccc1	98	-2	7	38*	27	15*
COCCNC(=O)c1cccc(OC2CCN(Cc3ccc(OC(F)F)cc3)CC2)c1	100	1	2	-11	/	/
Cc1ccc(-c2csc(NC(=O)c3ccccc3F)c2C(=O)O)cc1	109	0	20	42*	29	4.6*
COCCN(C(=O)CSc1nnc(-c2ccccc2F)o1)c1c(N)n(Cc2ccccc2)c(=O)[nH]c1=O	104	0	0	0	/	/
Cc1sc(NC(=O)C2CCCO2)c(C(N)=O)c1C (stereo unspecified)	107	-1	-1	42*	12	3
CCOc1ccc(C(=O)Oc2cc(C)[nH]c(=O)c2[N+](=O)[O-])cc1	107	-2	-3	74*	0	-1
CCOC(=O)c1ccccc1NC(=O)Cc1c(C(=O)O)n(C)c2ccccc12	98	0	-2	37*	25	4
O=C(c1ccco1)N1CCC(c2nc(-c3ccc(F)cc3)no2)CC1	103	1	-3	-8	/	/
COc1ccc(C(=O)N2C(=S)NC(=O)/C2=C\c2ccc(C)cc2)cc1	100	-3	2	64*	66*	31*
Cc1cc(C)nc(OC(C(=O)O)C(OCCc2ccccc2)(c2ccc(F)cc2)c2ccc(F)cc2)n1 (stereo unspecified)	97	0	11	36*	49*	11*
CCOC(=O)c1c(NC(=O)c2ccccc2C(=O)O)sc2c1CCCC2	99	0	3	55*	46*	16*
COc1cc(NS(=O)(=O)c2ccc(NC(=S)NC(=O)c3ccc(F)cc3)cc2)nc(OC)n1	97	-1	-1	24	/	/
CCOC(=O)c1c(N2C(=O)Nc3ccccc3N2O)sc2c1CCCC2	89	-3	1	38*	30	6.7*
COc1cccc(NC(=S)N(Cc2cccc(Br)c2)CC2CCC(C(=O)O)CC2)c1 (stereo unspecified)	104	0	7	21	/	/
CC(=O)Nc1cnc(-c2ccc3c(c2)OCO3)cn1	104	1	-5	1	/	/

Screens deposited in PubChem BioAssay by several laboratories.
